Screening data: PubChem, several laboratories
IDE cell inh = human IDE inhibitors in live cells, primary screen, fluorescence polarization, HEK cells, FAbetaB substrate | Insulin-degrading enzyme (Homo sapiens), P14735 | FAbetaB cleavage | inhibition, % at 5.59 µM | 320,000 tested, 0.41% active;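 active = percent inhibition above the average of all tested compounds plus 3 SD, set per screening campaign, cut at about 16% in these data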;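 note: IDE supplied by intact live HEK cells; FP after avidin binding of uncleaved biotin substrate so inhibition keeps polarization high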
Target sequence (P14735 whole entry, looked up): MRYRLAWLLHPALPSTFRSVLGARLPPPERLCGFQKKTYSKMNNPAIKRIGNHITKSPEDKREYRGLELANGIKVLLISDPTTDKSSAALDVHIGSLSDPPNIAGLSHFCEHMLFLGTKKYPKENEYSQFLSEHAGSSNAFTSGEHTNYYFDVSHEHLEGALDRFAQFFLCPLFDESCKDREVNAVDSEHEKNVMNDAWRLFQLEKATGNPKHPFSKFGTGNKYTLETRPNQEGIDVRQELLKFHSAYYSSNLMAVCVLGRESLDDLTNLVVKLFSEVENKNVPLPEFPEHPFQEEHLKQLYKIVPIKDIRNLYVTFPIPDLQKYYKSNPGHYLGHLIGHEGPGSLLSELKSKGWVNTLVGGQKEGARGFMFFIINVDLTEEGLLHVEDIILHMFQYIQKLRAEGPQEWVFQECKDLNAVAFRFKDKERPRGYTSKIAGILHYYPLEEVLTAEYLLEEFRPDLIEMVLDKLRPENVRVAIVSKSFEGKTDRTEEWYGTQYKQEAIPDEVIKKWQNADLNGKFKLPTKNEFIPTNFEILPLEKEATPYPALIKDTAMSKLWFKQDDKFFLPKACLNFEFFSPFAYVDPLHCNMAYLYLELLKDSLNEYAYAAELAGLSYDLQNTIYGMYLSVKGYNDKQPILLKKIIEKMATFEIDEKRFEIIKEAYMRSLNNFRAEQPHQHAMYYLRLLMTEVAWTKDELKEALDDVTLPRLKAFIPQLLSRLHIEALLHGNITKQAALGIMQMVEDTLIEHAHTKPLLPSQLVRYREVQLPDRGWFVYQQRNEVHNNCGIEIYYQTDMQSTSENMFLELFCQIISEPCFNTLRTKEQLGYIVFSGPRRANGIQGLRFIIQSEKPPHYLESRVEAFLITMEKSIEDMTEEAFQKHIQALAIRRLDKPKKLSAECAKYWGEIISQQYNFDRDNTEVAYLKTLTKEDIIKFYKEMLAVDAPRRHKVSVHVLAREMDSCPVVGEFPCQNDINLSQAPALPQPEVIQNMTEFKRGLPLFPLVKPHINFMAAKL
IDE cell activ = human IDE activators in live cells, primary screen, fluorescence polarization, HEK cells, FAbeta-B substrate; 340,000 tested, 0.073% active; Insulin-degrading enzyme (Homo sapiens), P14735; FAbeta-B cleavage; 0% vehicle, 100% cell-free pure enzyme wells; activation, % at 5.96 µM;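 active = activation above the mean of all tested compounds plus 3 SD, set per screening campaign, cut at about 17% in these data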
SKKanGAS inh = S. pyogenes SKKanGAS growth inhibitors in kanamycin, primary screen, streptokinase expression inhibitor project, SKKanGAS strain, BacTiter-Glo luminescence; 6 h; inhibition, % at 7.5 µM; 300,000 tested, 1.3% active;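 active = mean replicate score, as percent of positive control median, at least 50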;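 note: strain carries kanamycin resistance gene driven by streptokinase promoter and grows in 40 µg/ml kanamycin; loss of luminescence reflects streptokinase promoter inhibition or plain growth inhibition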
PP5 inh = PP5 phosphatase inhibitors, primary screen, biochemical, fluorescence; 320,000 tested, 0.18% active; purified PP5c, OMFP substrate fluorescence; inhibition, % at 6.7 µM;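 active = inhibition above the campaign's mean inhibition across all tested compounds plus 3 SD, cut at about 9.5% in these data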
Exocytosis inh = LAMP-1 surface exposure blockers, TALL-104 cells – cell-based, flow cytometry, MLPCN library, primary screen. TALL-104 LAMP-1 surface exposure; cells stimulated with thapsigargin and PMA. inhibition, % at 10 µM. 360,000 tested, 0.66% active. AID 651702, 2012;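 active = inhibition above about 55%, limit read from the data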
PP1 counter = PP1-alpha phosphatase inhibitors, primary screen, counter-screen for PP5 inhibitor project, biochemical, fluorescence, OMFP substrate, single point; purified PP1alpha; inhibition, % at 6.7 µM; 320,000 tested, 0.9% active; AID 2235, 2010; Serine/threonine-protein phosphatase PP1-alpha catalytic subunit (Homo sapiens), P62136;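 active = inhibition above the mean inhibition of all tested compounds plus 3 SD, computed separately for each screening campaign, cut at about 15% in these data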
PP1 confirm = PP1 phosphatase inhibitors, confirmation, biochemical, fluorescence, OMFP substrate, triplicate. AID 2358, 2010. shares compounds with PP1 counter. purified PP1alpha. 1,900 tested, 52% active. inhibition, % at 6.7 µM;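 active = mean PP1 inhibition above a set limit taken from the earlier primary screen, cut at about 15% in these data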
PP5 inh counter = PP5 phosphatase inhibition by PP1 hits, confirmation, counter-screen for PP1 inhibitor project, biochemical, fluorescence, triplicate | shares compounds with PP1 counter | inhibition, % at 6.7 µM | 1,900 tested, 4% active | AID 2360, 2010 | purified PP5c, OMFP fluorescence;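 active = mean PP5 inhibition over triplicate wells above about 9.5% taken from the earlier PP1 screen, limit read from the data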
Numbers stand for hits; . = inactive; / = not tested or not shown. Only some compounds are listed: those with a hit (about 2.8% of all), similar ones and a draw of the others.

SMILES	IDE cell inh	IDE cell activ	SKKanGAS inh	PP5 inh	Exocytosis inh	PP1 counter	PP1 confirm	PP5 inh counter
CCC(CC)NC(=O)C1CC(=O)N(CCc2ccc(F)cc2)C1 (stereo not given)	.	.	.	.	.	.	/	/
Oc1cccc2ccc(/C=C/c3cccs3)nc12	.	.	120	.	.	24	19	.
CCCCCCCCCCCCCCCCn1cc[n+](C)c1	.	.	114	.	.	25	.	.
C#CCOCCOCCOCCNc1nc(N2CCN(C(=O)CCCCCCCCCCNC(=O)[C@H](CCCCN)n3cc(CCO)nn3)CC2)nc(N2CCN(C(=O)CCCCCCCCCCNC(=O)[C@H](CCCCN)n3cc(CCO)nn3)CC2)n1	.	.	/	.	.	18	.	.
CCCCCOc1ccc(C2C(C(=O)c3ccc(C)o3)=C(O)C(=O)N2c2cc(C)on2)cc1 (stereo not given)	.	.	81	.	.	24	32	.
COc1cc(CNc2ccc(CNc3ncn[nH]3)cc2)cc(Cl)c1OCc1ccccc1	.	.	.	.	.	.	/	/
CCN(CC)CCN(C(=O)Cn1nnc(-c2ccc(C)o2)n1)C(C(=O)NC1CCCC1)c1ccc(F)cc1 (stereo not given)	/	.	.	/	.	/	/	/
COC(=O)CCC(=O)OC1(C)C(=O)C=C2C=C(C3CC3)N(c3ccc(CO)cc3)C=C2C1=O (stereo not given)	.	/	.	.	/	19	20	9.9
O=C1CC(=O)C(n2cncn2)C(c2cccc(Cl)c2)C1 (stereo not given)	.	.	.	.	.	22	.	.
Cc1cc2oc(=O)cc(-c3cc4ccccc4o3)c2cc1O	.	.	.	.	.	24	21	.
COc1ccc(CCNc2ccc(C(CC(N)=O)NC(=O)Cc3ccc(Br)cc3)cc2[N+](=O)[O-])cc1 (stereo not given)	.	.	.	.	.	18	26	.
COc1cccc(/C=N/Nc2ncnc(Cl)c2N)c1O	.	.	.	.	.	26	32	.
Nc1nc(=O)n(C2CC(O)C(CO)O2)cc1F (stereo not given)	/	.	/	/	.	/	/	/
c1cc2c3c(cccc3c1)NC1(CCCCCC1)N2	.	.	.	.	.	21	21	.
Cc1ccnc(NS(=O)(=O)c2ccc(NC(=O)c3cc(-c4ccccc4)nc4ccccc34)cc2)n1	.	.	.	.	.	.	/	/
CCN(CC)S(=O)(=O)c1cccc(C(=O)N/N=C/c2cc(OC)c(O)c(OC)c2)c1	.	.	.	.	.	.	/	/
COc1ccc2[nH]c(=O)c(CN(CCO)S(=O)(=O)c3c(C)ccc4nsnc34)cc2c1	.	.	.	.	.	55	.	.
Cn1c(-c2ccccc2)c(C#Cc2ccc(N)cc2)c2ccccc21	.	.	/	/	.	/	/	/
NC(=O)CC(NC(=O)Cc1ccc(Br)cc1)c1ccc(NCCc2ccc(F)cc2)c([N+](=O)[O-])c1 (stereo not given)	.	.	.	.	.	18	25	.
COC(=O)Nc1ccc(SCC(=O)c2cccc([N+](=O)[O-])c2)cc1	.	.	.	.	.	.	/	/
CC(C)C[C@H](NC(=O)c1nc[nH]c1C(=O)NC(c1ccccc1)c1ccccc1)C(=O)OCc1ccccc1	.	.	.	.	.	19	.	.
O=c1cc(-c2ccco2)nc(SCc2cccc(Cl)c2)[nH]1	.	.	.	.	.	18	.	.
COCCN(C(=O)Nc1ccc(OC)cc1)c1nc2ccccc2s1	.	.	.	.	.	.	/	/
C#CCn1c(=NC(=O)c2cc(Cl)sc2Cl)sc2cc(S(N)(=O)=O)ccc21	.	.	50	.	.	19	25	.
COc1ccc(CN(C)CC(=O)NC2CCCc3ccccc32)cc1OC (stereo not given)	.	.	.	.	.	.	/	/
SMILES	IDE cell inh	IDE cell activ	SKKanGAS inh	PP5 inh	Exocytosis inh	PP1 counter	PP1 confirm	PP5 inh counter
CCOC(=O)C1CCCN(C(=O)c2cc(S(=O)(=O)N3CCCCC3)c[nH]2)C1 (stereo not given)	.	.	.	.	.	.	/	/
CC1CCCN(c2nc(-c3cccnc3)nc3scc(-c4ccccc4)c23)C1 (stereo not given)	.	.	.	.	.	.	/	/
CCCC(=O)N1CCCC(C(=O)c2cccc(OC(C)C)c2)C1 (stereo not given)	.	.	.	.	.	.	/	/
COc1ccc2nc3cc(Cl)ccc3c(Nc3cc(CN4CCCC4)c(O)c(CN4CCCC4)c3)c2n1	.	/	.	.	.	32	.	.
NC(=O)c1nn(-c2ccccc2)nc1NC(=O)CN1CCCCC1	.	.	.	.	.	47	.	.
COc1ccc(C[C@H]2CN3C(=NC[C@@H]3Cc3ccc(O)cc3)N2C[C@H](C)NC(=O)c2ccc(C)c(Br)c2)cc1	.	.	.	.	.	18	.	.
Cc1noc(C)c1CSc1nc2[nH]ncc2c(=O)n1-c1ccccc1	.	.	.	.	.	.	/	/
CCS(=O)(=O)N1Cc2cc(C(=O)NCCOC)nc(-c3cccc(-c4ccncc4)c3)c2[C@H]1CCO	/	/	/	/	.	/	/	/
COc1cc(S(=O)(=O)N2CCn3cccc3C2C)ccc1NC(C)=O (stereo not given)	.	.	/	/	.	/	/	/
Cc1cc(C)n2nc(C(=O)OCC(=O)Nc3cc(S(=O)(=O)N4CCOCC4)ccc3Cl)nc2n1	/	.	/	/	.	/	/	/
CC(C)NC(=O)C1C(c2ccc(C(F)(F)F)cc2)=Nc2ccccc2N1C(=O)c1cc2ccccc2[nH]1 (stereo not given)	/	/	/	/	.	/	/	/
CCOC(=O)c1cnc(-n2nc(C)cc2C)nc1NCc1ccc2c(c1)OCO2	.	.	.	.	.	31	59	.
C/C(=N\Nc1ccc(C(=O)O)cc1)c1ccc(Cl)s1	.	.	/	.	.	.	/	/
O=C(CCCSc1ccccc1)Nc1nc(-c2ccccn2)cs1	.	.	105	.	.	41	39	.
COc1ccc(C[C@H]2CN3C(=NC[C@H]3Cc3ccccc3)N2CCNC(=O)c2ccc(C)c(Br)c2)cc1	.	.	.	.	.	19	.	.
